Measurements: PubChem BioAssay (NCI)
Values joined by “and” are separate entries in the source; they are usually repeats but may differ in a detail not shown here. Equal entries are not always repeated. Compounds without any hit were thinned out: in the full panel of roughly 83,000, 20% have a hit.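 A percent growth of 40 corresponds to 60% growth inhibition; 0 means no net growth; -100 means all cells died. Active threshold: below 10.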 Active and inactive are the calls of the source.

How the values were obtained:
Assay in all cases: NCI-60 one-dose screen, 48 h (100 = growth as untreated, 0 = no growth, -100 = all killed)
Conditions in all cases: 10 µM unless noted
SK-MEL-2 melanoma = tested on: SK-MEL-2 melanoma
EKVX NSCLC = tested on: EKVX NSCLC
SN12C renal = tested on: SN12C renal
UO-31 renal = tested on: UO-31 renal
TK-10 renal = tested on: TK-10 renal
ACHN renal = tested on: ACHN renal
CAKI-1 renal = tested on: CAKI-1 renal
A498 renal = tested on: A498 renal
HL-60(TB) leukemia = tested on: HL-60(TB) leukemia
MOLT-4 leukemia = tested on: MOLT-4 leukemia
SR leukemia = tested on: SR leukemia
RPMI-8226 leukemia = tested on: RPMI-8226 leukemia
OVCAR-8 ovarian = tested on: OVCAR-8 ovarian
OVCAR-5 ovarian = tested on: OVCAR-5 ovarian
OVCAR-4 ovarian = tested on: OVCAR-4 ovarian
SK-OV-3 ovarian = tested on: SK-OV-3 ovarian
IGROV1 ovarian = tested on: IGROV1 ovarian
OVCAR-3 ovarian = tested on: OVCAR-3 ovarian
HS 578T breast = tested on: HS 578T breast
CCRF-CEM leukemia = tested on: CCRF-CEM leukemia

Measured: growth

O=C(O)C1C(C(=O)O)C2(Cl)C(Cl)=C(Cl)C1(Cl)C2(Cl)Cl (stereo unspecified)
inactive: SK-MEL-2 melanoma 108% and 113% | EKVX NSCLC 90.4% and 118% | SN12C renal 103% and 101% | UO-31 renal 73.1% and 92.2% | TK-10 renal 116% and 107% | ACHN renal 99.9% | CAKI-1 renal 116% | A498 renal 102% and 101% | HL-60(TB) leukemia 95.1% | MOLT-4 leukemia 115% and 106% | SR leukemia 104% and 118% | RPMI-8226 leukemia 94% and 115% | OVCAR-8 ovarian 107% and 101% | OVCAR-5 ovarian 91.4% and 108% | OVCAR-4 ovarian 105% and 110% | SK-OV-3 ovarian 103% and 107% | IGROV1 ovarian 109% and 118% | OVCAR-3 ovarian 99.8% and 112% | HS 578T breast 116%

COc1ccc(O)c2c(=O)c3c(OC)cc4c(c3oc12)[C@@H]1C=CO[C@@H]1O4
inactive: SN12C renal 73.1% | UO-31 renal 51.9% | TK-10 renal 36.8% | CAKI-1 renal 35.9% | A498 renal 87% | HL-60(TB) leukemia 65.8% | CCRF-CEM leukemia 92.6% | RPMI-8226 leukemia 63.5% | OVCAR-8 ovarian 50.6% | OVCAR-5 ovarian 55.2% | OVCAR-4 ovarian 40.8% | SK-OV-3 ovarian 35.6% | IGROV1 ovarian 16.3% | OVCAR-3 ovarian 52% | HS 578T breast 114%
active: SK-MEL-2 melanoma 6.45% | EKVX NSCLC 6.71% | ACHN renal 5.59% | SR leukemia -6.56%

Oc1ccccc1C=NCCN=Cc1ccccc1O.[Fe]
inactive: SK-MEL-2 melanoma 92.4% | EKVX NSCLC 110% | SN12C renal 52% | UO-31 renal 72.3% | TK-10 renal 115% | ACHN renal 92.3% | CAKI-1 renal 98.1% | A498 renal 65.5% | HL-60(TB) leukemia 44.5% | SR leukemia 73.2% | RPMI-8226 leukemia 88.6% | OVCAR-8 ovarian 84.7% | OVCAR-5 ovarian 118% | OVCAR-4 ovarian 117% | SK-OV-3 ovarian 101% | IGROV1 ovarian 71.2% | OVCAR-3 ovarian 112% | HS 578T breast 77.3%
active: CCRF-CEM leukemia -32.9%

CC1(C)C=Cc2c(ccc3c2[N+]([O-])=C2C3=C[C@@]34NC(=O)[C@]5(CCCN5C3=O)C[C@@H]4C2(C)C)O1
inactive: SK-MEL-2 melanoma 69.8% | EKVX NSCLC 34.3% | SN12C renal 30.7% | UO-31 renal 73.5% | TK-10 renal 83.1% | ACHN renal 39.7% | CAKI-1 renal 27% | A498 renal 69% | HL-60(TB) leukemia 33.6% | MOLT-4 leukemia 28.7% | SR leukemia 15.4% | RPMI-8226 leukemia 24.6% | OVCAR-8 ovarian 42.7% | OVCAR-5 ovarian 56.6% | OVCAR-4 ovarian 43.5% | SK-OV-3 ovarian 85.5% | OVCAR-3 ovarian 25% | HS 578T breast 90.8%

CC(C)CCC1C(=O)NC(=O)NC1=O
inactive: SK-MEL-2 melanoma 81.8% | EKVX NSCLC 96.1% | SN12C renal 96.3% | UO-31 renal 86.9% | TK-10 renal 84.5% | ACHN renal 100% | CAKI-1 renal 102% | A498 renal 86.6% | HL-60(TB) leukemia 99.7% | MOLT-4 leukemia 99.1% | SR leukemia 93.5% | RPMI-8226 leukemia 113% | OVCAR-8 ovarian 98.4% | OVCAR-5 ovarian 107% | OVCAR-4 ovarian 99.2% | SK-OV-3 ovarian 88.2% | IGROV1 ovarian 96% | OVCAR-3 ovarian 101% | HS 578T breast 96.6%

CC[C@H](C)[C@H](NC(=O)C12CC(NC)(C1)C2)C(=O)N(C)[C@H](C[C@@H](OC(C)=O)c1nc(C(=O)N[C@@H](Cc2ccccc2)C[C@H](C)C(=O)OC)cs1)C(C)C
inactive: SK-MEL-2 melanoma 36.7% | EKVX NSCLC 37.3% | SN12C renal 47.2% | UO-31 renal 40.7% | TK-10 renal 48.5% | ACHN renal 33.9% | CAKI-1 renal 91.2% | RPMI-8226 leukemia 26.3% | OVCAR-8 ovarian 17.5% | OVCAR-5 ovarian 52.7% | OVCAR-4 ovarian 50.3% | SK-OV-3 ovarian 39.6% | HS 578T breast 39.2%
active: A498 renal -0.0952% | HL-60(TB) leukemia -32.5% | MOLT-4 leukemia 8.66% | SR leukemia -2.59% | OVCAR-3 ovarian -14.1%

CCCCCCCCCCCCCCCC[N+](C)(C)Cc1ccccc1
25.2% (inactive) and -69% (active): SK-MEL-2 melanoma
24.7% (inactive) and -62.5% (active): OVCAR-5 ovarian
inactive: UO-31 renal 54.3% and 51% | ACHN renal 55.1% and 23.4% | CAKI-1 renal 84.4% and 50.6% | A498 renal 36.2% and 38.2% | OVCAR-8 ovarian 10.5%
active: SN12C renal 5.04% and -76.7% | TK-10 renal 8.74% and -73.5% | HL-60(TB) leukemia -28.8% and -47.8% | MOLT-4 leukemia -1.12% and -55.3% | SR leukemia 5.4% and -55% | RPMI-8226 leukemia -42.2% and -50.1% | OVCAR-4 ovarian 3.33% and -44.5% | IGROV1 ovarian -71.5% and -87.3% | OVCAR-3 ovarian 1.73% and -74% | HS 578T breast 8.98% and -27.8%
15.8% (inactive) and -27.6% (active): EKVX NSCLC
31.6% (inactive) and -7.74% (active): SK-OV-3 ovarian
